The results in this text go back to publication PMC5540273 (PLoS ONE, 2017).

Test [1] relates to CLK1.
Test [2] relates to CSK.
Test [3] concerns CSNK1A1L.
In test [4] the test system is CSNK1D.
In test [5] the test system is CSNK1G1.
Test [6] relates to CSNK2A1.
The test system of test [7] is DAPK1.
Test [8] concerns DAPK3.
The subject of test [9] is DDR2.
The subject of test [10] is T1, DLK.
T1 construct: gene MAP3K12

Test [11] deals with T2, DMPK2.
T2 construct: gene CDC42BPG

The subject of test [12] is DMPK.
The subject of test [13] is T3, DRAK1.
T3 construct: gene STK17A
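Also: kd values determined as follow-up on hits from a single-replicate KINOMEscan panel screen.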

In the case of `CC(C)(C)c1ccc(C(=O)Nc2cn3cc(-c4cccnc4)ccc3n2)cc1`, the affinity in test [1], expressed as Kd, was 280 nM.
In the case of `CS(=O)(=O)c1ccc(-c2nc3n(c2-c2ccncc2)CCC3)cc1` [SKF-105942], the Kd (as a rule, a measure of binding affinity in units of concentration) in [2] was > 10000 nM.
Consider `CCn1c(-c2cccnc2O)nc2cnccc21` [SB-736715], for which, in test [3], the Kd was > 10000 nM.
Turning to `CN(C)CCN(C)C(=O)c1cc(-c2ccncc2)c(-c2ccc(Cl)c(O)c2)o1.Cl.Cl` [SB-710397], in test [4], the Kd was found to be 220 nM.
`CSc1nn2c(=O)cc(N3CCOCC3)nc2n1Cc1cccc(C(F)(F)F)c1C` [GSK2363608]: the Kd in test [5] is > 10000 nM.
In turn, `Cc1cccc(-c2nc(Nc3ccc4[nH]ncc4c3)c3ccccc3n2)n1` [GW857175] returned a Kd in test [6] of 100 nM.
As for `Cc1ccccc1-n1cnc2c(N)ncnc21` [SKF-97510], the Kd in test [7] was > 10000 nM.
Turning to `Cc1cc(N2Cc3ccccc3C2)nc(Nc2ccc(S(=O)(=O)N3CCOCC3)cc2)n1.Cl` [GSK1669917], in test [8], the Kd is > 10000 nM.
Consider `CC(=O)Nc1nc2cnc(Nc3cc(NC(=O)c4cccc(CCC#N)c4)ccc3C)nc2s1`, for which the Kd in [9] is > 10000 nM.
As to `Cc1ccc(NC(=O)Nc2cc(C(C)(C)C)nn2-c2ccccc2)cc1` [GSK1014915], the Kd in test [9] came to 410 nM.
In test [10], `COc1ccc(CNC(=O)NC2CCN(c3ccnc(Nc4cc(OC)c(OC)c(OC)c4)n3)C2)cc1` (stereo not shown) [GSK1379748] gave a Kd of 5100 nM.
`Cc1cc(-c2ccc3c(c2)CC[C@@H](N[C@@H](C)c2ccccc2)C3)cnc1N.Cl` [GW412617] displayed a Kd in test [10] of 280 nM.
On to `COc1ccc2nc(-c3cccc(C)n3)nc(Nc3ccncc3)c2c1` [GSK204919], for which the Kd in [11] was 510 nM.
`Cc1cccc(-c2nc(C)cc(Nc3ccncc3)n2)n1` [GSK257997]: in test [11], the Kd was determined as 560 nM. The Kd values of the last two compounds are within 1.5-fold of each other.
In the case of `Nc1nc(-c2nccs2)c(-c2ccnc3ccccc23)s1` [GW693542], the Kd in [12] was > 10000 nM.
Regarding `C[C@@H]1CCCCN1c1cc(-c2ccc3c(N)n[nH]c3c2)nc(N)n1` [GSK2258759], in test [13], the Kd came out at 88 nM.
